Measured values taken from PubChem BioAssay AID1159580 (chemical genetic matrix, 2015).
Hit rate of the full screen: of about 5,500 compounds, about 2,000 (36%) were called active. About 18% were inconclusive and are not listed. Cut-off read from the data, not from the text of the source: active = normalized growth mostly below about 0.91 (no sharp cut-off); inconclusive = no clear call, values can overlap the other calls; inactive = mostly above about 0.92. The list shows a part of the results.

Assay: chemical genetic growth profiling, strain panel (AID 1159580);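 note: tested at 20 µM; growth read once vehicle control cultures reached saturation at 30 °C; 1 = growth at the plate median or of vehicle wells; lower values mean less growth of the strain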
Conditions: S. cerevisiae deletion strains, growth OD

Measured: normalized growth

CC1(C)C(=O)N(CCN2CCC(C(=O)c3ccc(F)cc3)CC2)c2ccccc21
inactive: locus YAL013W, strain DEP1, active compounds read low 0.998 | locus YAL040C, strain CLN3, active compounds read low 1.01 | locus YCL061C, strain MRC1 (second series), active compounds read low 0.999 | locus YDR150W, strain NUM1, active compounds read low 0.998 | locus YDR363W, strain ESC2, active compounds read low 0.992 | locus YER002W, strain NOP16, active compounds read low 1.01 | locus YGR229C, strain SMI1, active compounds read low 0.993 | locus YNL128W, strain TEP1, active compounds read low 1.03 | locus YNL175C, strain NOP13, active compounds read low 1.02 | locus YNL197C, strain WHI3, active compounds read low 1.02 | locus YNL224C, strain SQS1, active compounds read low 1.02 | locus YNL322C, strain KRE1, active compounds read low 1 | locus YOR083W, strain WHI5 (second series), active compounds read low 0.969 | locus YPL055C, strain LGE1, active compounds read low 0.982

CC1C(c2ccccc2)N(C)C(c2ccccc2)CC1(O)c1ccc(F)cc1 (stereo not given)
inactive: locus YAR019C, strain CDC15, active compounds read low 0.988 | locus YBL105C, strain PKC1, active compounds read low 0.991 | locus YBR135W, strain CKS1, active compounds read low 0.99 | locus YBR136W, strain MEC1, active compounds read low 0.994 | locus YBR160W, strain CDC28, active compounds read low 0.995 | locus YDL017W, strain CDC7, active compounds read low 0.997 | locus YDL028C, strain MPS1, active compounds read low 1 | locus YDL101C, strain DUN1, active compounds read low 0.986 | locus YDL108W, strain KIN28, active compounds read low 1.01 | locus YDL132W, strain cdc53, active compounds read low 0.989 | locus YDL214C, strain PRR2, active compounds read low 0.976 | locus YDR052C, strain DBF4, active compounds read low 0.995 | locus YDR054C, strain cdc34, active compounds read low 0.993 | locus YDR226W, strain ADK1, active compounds read low 0.992 | locus YDR477W, strain SNF1, active compounds read low 0.992 | locus YER123W, strain YCK3, active compounds read low 0.934 | locus YER133W, strain GLC7, active compounds read low 0.995 | locus YFL009W, strain cdc4, active compounds read low 0.989 | locus YFL029C, strain CAK1, active compounds read low 0.99 | locus YFR003C, strain YPI1, active compounds read low 0.999 | locus YFR019W, strain FAB1, active compounds read low 0.996 | locus YFR028C, strain CDC14, active compounds read low 0.984 | locus YGR040W, strain KSS1, active compounds read low 0.997 | locus YGR052W, strain FMP48, active compounds read low 1.11 | locus YGR092W, strain DBF2, active compounds read low 0.968 | locus YHR079C, strain IRE1, active compounds read low 1.14 | locus YHR082C, strain KSP1, active compounds read low 1.13 | locus YHR205W, strain SCH9, active compounds read low 0.979 | locus YIL147C, strain SLN1, active compounds read low 1 | locus YJL095W, strain BCK1, active compounds read low 1.1 | locus YJL128C, strain PBS2, active compounds read low 0.952 | locus YJL157C, strain FAR1, active compounds read low 0.972 | locus YJR016C, strain ILV3, active compounds read low 0.989 | locus YJR066W, strain TOR1 (second series), active compounds read low 0.983 | locus YJR066W, strain TOR1, active compounds read low 1.13 | locus YKL048C, strain ELM1, active compounds read low 0.982 | locus YKL067W, strain YNK1, active compounds read low 0.98 | locus YKL101W, strain HSL1, active compounds read low 0.99 | locus YKL193C, strain SDS22, active compounds read low 0.994 | locus YKL203C, strain TOR2, active compounds read low 1.06 | locus YLR113W, strain HOG1, active compounds read low 1.04 | locus YLR133W, strain CKI1, active compounds read low 0.98 | locus YLR403W, strain SFP1, active compounds read low 0.99 | locus YML070W, strain DAK1, active compounds read low 0.973 | locus YMR001C, strain CDC5, active compounds read low 0.982 | locus YMR205C, strain PFK2 (second series), active compounds read low 0.989 | locus YMR277W, strain FCP1, active compounds read low 0.997 | locus YNL006W, strain LST8, active compounds read low 0.977 | locus YNL020C, strain ARK1, active compounds read low 0.984 | locus YNL161W, strain CBK1, active compounds read low 1 | locus YNL183C, strain NPR1, active compounds read low 1.14 | locus YNL207W, strain RIO2, active compounds read low 0.999 | locus YNL222W, strain SSU72, active compounds read low 0.99 | locus YNL307C, strain MCK1 (second series), active compounds read low 0.987 | locus YOL078W, strain AVO1, active compounds read low 0.992 | locus YOL136C, strain PFK27, active compounds read low 0.99 | locus YOR061W, strain CKA2, active compounds read low 0.972 | locus YOR119C, strain RIO1, active compounds read low 1.04 | locus YOR231W, strain MKK1, active compounds read low 1.1 | locus YOR329C, strain SCD5, active compounds read low 0.992 | locus YPL031C, strain PHO85, active compounds read low 0.984 | locus YPL153C, strain RAD53, active compounds read low 0.983 | locus YPL204W, strain HRR25, active compounds read low 1 | locus YPL209C, strain IPL1, active compounds read low 1 | locus YPL256C, strain CLN2, active compounds read low 1.1 | locus YPR025C, strain CCL1, active compounds read low 0.995 | locus YPR106W, strain ISR1, active compounds read low 0.999 | locus YPR111W, strain DBF20, active compounds read low 0.99 | strain NNK1, active compounds read low 0.998 | strain TSCII, active compounds read low 0.987
active: locus YHR030C, strain SLT2, active compounds read low 1.26 [resistant]
